Consider seven molecules from PubChem BioAssay.

Calls of active or inactive are those of the source. Rule as the data show it, unless noted: active = parasite load remaining mostly below about 12% (no sharp cut-off); inactive = mostly above about 10%.

Test [1] can be described thus: hESC survival regulators, cell-based (AID 493140; call rule not given here;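 also: cells exposed to compounds for four days before counting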). The note with it: human embryonic stem cell survival screen; stronger effect = higher value.
Test [2] is described as follows: liver-stage malaria parasite growth inhibition, primary screen, cell-based, HepG2, luciferase luminescence, HepG2 viability (AID 624349).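 Also: 100% = mean of DMSO negative control wells on the same plate.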 The note with it: P. berghei liver stage in HepG2, luciferase luminescence, concentration not given here; parasite load remaining: stronger effect = lower value; viability: measured here: HepG2 viability without parasites.

Take `COC(=O)C1=CO[C@@H](C)[C@@H]2CN3CCc4c([nH]c5ccccc45)C3C[C@H]12` (some centres undefined): the survival in test [1] is 5.92 (inactive). In test [2], the parasite load remaining was 62.4% (inactive) and the viability (usually a per cent measure of how many cells are alive, often set against a control) came out at 77.2%.
`CC(C)(CO)[C@H](O)C(=O)NCCC(=O)O`: the survival in test [1] is 19.5 (inactive). Moreover, in test [2], the parasite load remaining was 85.1% (inactive) and the viability came to 77.3%.
As for `CC(=O)O[C@H]1C(=O)[C@@]2(C)[C@H](O)C[C@@H]3OC[C@]3(OC(C)=O)[C@@H]2[C@@H](OC(=O)c2ccccc2)[C@@]2(O)C[C@@H](OC(=O)[C@@H](O)[C@H](NC(=O)c3ccccc3)c3ccccc3)C(C)=C1C2(C)C`, in test [1], the survival is 5 (inactive). For the same molecule, in test [2], the parasite load remaining was 172% (inactive) and the viability turned out to be 89.6%.
On to `CC(C)CC(=O)NC(C(=O)N[C@H](C(=O)NC(CC(C)C)[C@@H](O)CC(=O)N[C@@H](C)C(=O)NC(CC(C)C)[C@@H](O)CC(=O)O)C(C)C)C(C)C` (some centres undefined), for which, in test [1], the survival was 5.42 (inactive). Besides, in test [2], the parasite load remaining is 67.7% (inactive) and the viability was 80.5%.
As for `CC(C)(CS)C(=O)N1CCC[C@@H]1C(=O)O`, the survival in test [1] is 8.75 (inactive). For the same molecule, in test [2], the parasite load remaining was 94.4% (inactive) and the viability turned out to be 94.8%.
Regarding `N#Cc1c(-c2ccccc2)cc(-c2cc(Br)ccc2O)[nH]c1=O`, in test [2], the parasite load remaining is 30.2% (inactive) and the viability stood at 75.4%.
As to `CO[C@H]1C[C@@H]2CC[C@@H](C)[C@@](O)(O2)C(=O)C(=O)N2CCCC[C@H]2C(=O)O[C@H](C(C)C[C@H]2CC[C@@H](O)[C@H](OC)C2)CC(=O)[C@H](C)/C=C(\C)[C@@H](O)[C@@H](OC)C(=O)[C@H](C)C[C@H](C)/C=C/C=C/C=C/1C` (some centres undefined), in test [2], the parasite load remaining was 45.4% (inactive) and the viability amounted to 63.2%.
